Only some compounds are listed: those with a hit (about 3% of all), similar ones and a draw of the others.
Shn3 3UTR inh: inhibitors of Schnurri-3 3'UTR reporter in osteoblasts; Clone20 osteoblast Shn3 3'UTR firefly luciferase, 24 h; AID 588674; inhibition, % at 12.5 µM; 360,000 tested, 0.52% active;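 active = mean inhibition of at least 75% with every replicate also reaching 75%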;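 note: 0% = median of neutral control wells and 100% = pilot-screen positive control compound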
ABHD5 PLIN5 PPI: ABHD5-PLIN5 protein interaction inhibition | Split G. princeps luciferase complementation, luminescence, 4 h | AID 602281 | 360,000 tested, 0.78% active | inhibition, % at 4 µM;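 active = inhibition above the mean inhibition across every tested compound plus 3 SD, cut at about 22% in these data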;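 note: 0% = DMSO only wells and the 100% control is not disclosed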
Target sequence (Q00G26 whole entry, looked up): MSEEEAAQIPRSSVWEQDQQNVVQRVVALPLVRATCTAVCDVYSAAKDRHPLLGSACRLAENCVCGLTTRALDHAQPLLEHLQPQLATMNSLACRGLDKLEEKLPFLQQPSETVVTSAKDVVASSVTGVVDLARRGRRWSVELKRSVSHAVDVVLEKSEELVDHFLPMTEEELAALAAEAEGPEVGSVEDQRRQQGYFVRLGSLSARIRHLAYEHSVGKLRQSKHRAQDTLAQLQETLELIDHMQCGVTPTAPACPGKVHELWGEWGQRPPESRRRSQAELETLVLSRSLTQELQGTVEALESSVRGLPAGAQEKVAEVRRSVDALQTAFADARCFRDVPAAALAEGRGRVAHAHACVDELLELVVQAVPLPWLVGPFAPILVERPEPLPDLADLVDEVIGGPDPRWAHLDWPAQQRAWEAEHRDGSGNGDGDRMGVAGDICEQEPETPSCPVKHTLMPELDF
Target sequence (Q8WTS1 whole entry, looked up): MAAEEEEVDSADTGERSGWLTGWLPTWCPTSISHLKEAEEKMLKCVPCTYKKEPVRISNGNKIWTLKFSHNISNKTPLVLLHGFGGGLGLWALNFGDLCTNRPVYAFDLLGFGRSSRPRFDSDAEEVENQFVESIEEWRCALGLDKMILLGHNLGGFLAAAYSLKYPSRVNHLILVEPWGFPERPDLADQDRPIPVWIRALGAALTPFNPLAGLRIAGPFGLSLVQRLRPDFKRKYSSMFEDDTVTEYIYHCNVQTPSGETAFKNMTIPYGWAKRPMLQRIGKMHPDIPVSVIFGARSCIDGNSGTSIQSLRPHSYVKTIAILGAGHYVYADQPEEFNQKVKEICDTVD
Peg3 promoter: inhibitors of Peg3 promoter; HeLa PEG-Prom luciferase reporter, luminescence, overnight; inhibition, % at 20 µM; 360,000 tested, 1.7% active;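 active = inhibition of at least 50% at 20 µM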
EWS-Fli inh: blocks EWS/Fli oncoprotein-driven transcription; A673 NR0B1-luciferase reporter, viability-normalised; inhibition, % at 12.6 µM; 350,000 tested, 0.67% active;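 active = mean inhibition of at least 50% after viability correction, with every replicate also passing that limit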;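 note: firefly luciferase signal divided by Alamar Blue viability fluorescence both relative to DMSO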
PAX8 reporter: PAX8 transcriptional activity inhibition. RMG-I TPO-luciferase reporter, SteadyGlo, 24 h. inhibition, % at 12.6 µM. 360,000 tested, 1.2% active;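 active = mean replicate inhibition at least 60% with every replicate also reaching 60%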;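 note: luciferase light reporting Pax8 driven TPO promoter activity; plate controls were median of neutral control wells for no effect and mitoxantrone controls for full effect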
MITF TRPM1 inh: reduces MITF-dependent TRPM1 promoter luciferase signal | SK-MEL-5 TRPM1 promoter luciferase, 24 h | inhibition, % at 12.5 µM | 330,000 tested, 0.83% active | AID 488899;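 active = mean inhibition across replicates of 60% or more, whatever share of single replicates reaches that level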
An asterisk follows results filed as active; . = not tested or not shown; ! = not confirmed by another sample.

SMILES	Shn3 3UTR inh	ABHD5 PLIN5 PPI	Peg3 promoter	EWS-Fli inh	PAX8 reporter	MITF TRPM1 inh
CCCC(=O)NC(c1ccc(Cl)cc1Cl)c1ccc2cccnc2c1O (stereo not given)	92*	12	59*	38	80*	66*
CCC(C)Nc1nc(Cl)nc(N(C#N)CN2C(=O)c3ccccc3S2(=O)=O)n1 (stereo not given)	3	18	15	16	11	69*
N#CC(C#N)=C(Nc1ccc(F)cc1)SCc1cccc(Br)c1	77	8	21	5	85*	63*
COc1ccc(N2C(=O)CC(c3ccccc3)CC2=O)cc1	-1	-4	-22	-8	-4	-2
C[C@@H]1CCCCO[C@@H](CN(C)CC2CCCCC2)[C@@H](C)CN([C@@H](C)CO)C(=O)c2cc(NS(=O)(=O)c3ccc(F)cc3)ccc2O1	.	.	.	2	72*	.
C[C@@H]1CN([C@H](C)CO)C(=O)c2cc(NC(=O)Nc3cccc4ccccc34)ccc2O[C@@H]1CN(C)C(=O)Nc1cccc2ccccc12	.	.	.	6	78*	.
CN(C)CCCNC(=O)C[C@H]1C=C[C@H](NC(=O)c2ccccc2F)[C@@H](CO)O1	.	.	.	-3	-7	.
COc1ccc(CC(=O)Nc2cccc(S(=O)(=O)N3CCCCCC3)c2)cc1OC	90*	-13	19	.	20	31
O=C(Nc1cccc(Br)c1)c1ccc(CSc2ccccc2)cc1	-20	-8	-70	-28	-42	-59
O=C(N/N=C\c1c(O)ccc2ccccc12)c1ccc(S(=O)(=O)N2CCCCC2)cc1	89*	-4	64*	.	19	76*
CCN1CCCC1CNC(=O)c1ccc2c(c1)NC(=O)/C(=C\c1ccc(C)cc1)S2 (stereo not given)	-10	19	102*	.	34	81*
COc1cc(OC)cc(-c2cc3ccccc3c(=O)o2)c1	-37	2	-143	-56	-90	-40
CCOc1cc(CNCCN2CCOCC2)ccc1OCc1ccccc1Cl	-35	6	7	-1	17	-16
CC1(C)C(C=C(Cl)Cl)C1C(=O)Nc1ccc([N+](=O)[O-])cc1 (stereo not given)	.	.	.	4	99*	.
Cc1cccc(S(=O)(=O)N2C[C@@H]3N[C@H](C2)C3c2ccc(-c3ccncc3)cc2)c1 (stereo not given in full)	.	.	.	57*!	-8	.
COc1ccc2c3c(n(C)c2c1)[C@H](CO)N(C(=O)c1ccccc1)CC31CN(C)C1	.	.	.	-4	.	.
COc1ccc(C(=O)N/C(=C\c2ccco2)C(=O)OCc2ccco2)cc1	-35	4	-23	5	6	-6
CN(C(=O)c1cccc(NC(=O)Cc2ccc(NC(=O)C3CCCN(C(=O)CCc4ccccc4)C3)cc2)c1)C1CCC1 (stereo not given)	14	2	2	2	38	62*
COc1ccc(NC(=O)Nc2ccc3c(c2)CC(=O)N([C@@H](C)CO)C[C@@H](C)[C@H](CN(C)Cc2ccccc2)O3)cc1	.	.	.	-3	15	.
O=C(N/N=C\c1ccc([N+](=O)[O-])s1)c1cncc(Br)c1	4	-1	63*	-6	86*	78*
N=c1c(C(=O)NCc2ccc(F)cc2)cc2c(=O)n3ccccc3nc2n1CC1CCCO1 (stereo not given)	-1	9	8	.	.	14
N#CCc1ccc(NC(=O)/C=C/c2ccc([N+](=O)[O-])o2)cc1	64	10	106*	.	.	100*
CC(C)N1CCc2c(sc(NC(=O)c3ccc(C(=O)c4ccccc4)cc3)c2C(N)=O)C1	20	9	59*	2	10	3
COc1ccc(CNc2nc3c(c(=O)n(Cc4ccc(Br)cc4)c(=O)n3C)n2C)cc1	34	1	48	.	84*	24
C[C@@H]1CN([C@H](C)CO)C(=O)c2cccc(NC(=O)Nc3ccc4c(c3)OCO4)c2O[C@@H]1CN(C)C(=O)Nc1ccccc1	.	.	.	3	11	.
SMILES	Shn3 3UTR inh	ABHD5 PLIN5 PPI	Peg3 promoter	EWS-Fli inh	PAX8 reporter	MITF TRPM1 inh
COc1ccc(S(=O)(=O)Nc2ccc3c(c2)CC(=O)N([C@H](C)CO)C[C@H](C)[C@@H](CN(C)S(=O)(=O)c2ccc(F)cc2)O3)cc1	.	.	.	13	17	.
CCCCCOc1ccc(NC(=O)C(=O)NCCCn2ccnc2)cc1	59	0	11	.	77*	9
C[C@@H]1CCCCO[C@H](CN(C)Cc2ccccc2)[C@H](C)CN([C@@H](C)CO)C(=O)c2cc(NC(=O)Nc3ccc(C(F)(F)F)cc3)ccc2O1	.	.	.	3	115*	.
CC(C(=O)Nc1cccnc1)N1C(=O)c2ccccc2C1=O (stereo not given)	5	12	15	.	.	-4
Cc1c(N=C2N=C(NC(=O)c3ccc(F)cc3)c3ccccc32)c(=O)n(-c2ccccc2)n1C	27	-1	63*	-9	-16	-18
C[C@H](CO)N1C[C@H](C)[C@H](CN(C)Cc2ccccc2)Oc2ccc(NC(=O)Cc3cn(C)c4ccccc34)cc2CC1=O	.	.	.	-3	13	.
Cc1ccc(NC(=S)NNc2ncc(C(F)(F)F)cc2Cl)cc1	35	-3	26	.	15	30
Nc1ccc(/C=C/C(=O)c2ccco2)cc1	-48	11	-256	-64	-93	-31
Cc1ccc2c(c1)CCCN2C(=O)CCc1nc2ccccc2c(=O)[nH]1	-3	2	33	65*	20	.
Cc1noc(C)c1S(=O)(=O)Nc1ccc2c(c1)C(=O)N([C@@H](C)CO)C[C@H](C)[C@H](CN(C)C(=O)CCCN(C)C)OCCCC[C@H](C)O2	.	.	.	-4	8	.
CC(C)=CCC/C(C)=C/CNC(=O)C[C@H]1C[C@H](C(=O)N2CCOCC2)[C@@]2(C)c3[nH]c4cc(CCC(=O)N(C)C)ccc4c3CCN2C1=O	89*	-7	-1	4	1	10
C[C@@H]1CCCCO[C@H](CN(C)Cc2ccc(C(F)(F)F)cc2)[C@H](C)CN([C@@H](C)CO)C(=O)c2cc(NC(=O)Nc3ccc(F)cc3)ccc2O1	.	.	.	16	91*	.
C[C@H](CO)N1C[C@H](C)[C@H](CN(C)S(=O)(=O)c2ccc(Cl)cc2)OCCCC[C@H](C)Oc2ccc(NS(=O)(=O)c3cccs3)cc2C1=O	.	.	.	6	67*	.
C[C@@H]1CN([C@H](C)CO)C(=O)c2cc(C3=CCCC3)cnc2O[C@H]1CN(C)C(=O)Nc1cccc(F)c1	.	.	.	2	11	.
CCn1c(CNC(=O)c2cccnc2)cc2ccccc21	19	-1	74*	16	24	5
Cc1nn(-c2ccccc2)c(N2CCCC2)c1/C=N/NC(=O)c1cc(-c2cccs2)nc2ccccc12	22	-1	36	13	-4	5
Cc1ccc(CNC(=O)C2CC(c3cc(C(F)(F)F)cc(C(F)(F)F)c3)=NO2)o1 (stereo not given)	-10	6	8	54*	1	21
C[C@@H]1CN([C@@H](C)CO)C(=O)c2cc(NC(=O)Nc3ccc(C(F)(F)F)cc3)ccc2O[C@@H](C)CCCCO[C@@H]1CN(C)S(=O)(=O)c1ccc(Cl)cc1	.	.	.	-3	5	.

Screens from PubChem BioAssay.
